Reference: PubChem BioAssay (Tox21)
Values joined by “and” are separate entries in the source; they are usually repeats but may differ in a detail not shown here. Equal entries are not always repeated. Inconclusive results are not listed. A number with no mark means an inactive call. Active and inactive are the calls of the source. Unless noted, calls follow the shape of the full dose curve.

Assay: qHTS assay for small molecule agonists of the p53 signaling pathway (AID 651631)
Settings: HCT-116 p53RE-bla reporter, beta-lactamase FRET ratio, 16 h; series mostly up to 73.3 µM; activation: at the top concentration
Outline: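 We treat p53RE-bla HCT-116 cells with compounds for 16 h at 37 °C, add LiveBLAzer B/G FRET substrate for 2 h at room temperature, and measure fluorescence intensity.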
% is scaled to controls: 0 for no effect and ±100 for the full control effect; potency is read from the fitted curve at half-maximal effect.
Also: nearly all actives have a fitted effect of over 15% in size.

SMILES	activation	Potency
O=C(O)[C@H](O)[C@@H](O)[C@H](O[C@@H]1O[C@H](CO)[C@H](O)[C@H](O)[C@H]1O)[C@H](O)CO	-2.6% [at 34.7 µM]	
Cc1c2ccccc2c(C)c2c1ccc1ccccc12		30.3 µM (active) and 54.5 µM (active)
NC[C@H]1O[C@H](O[C@H]2[C@H](O[C@@H]3O[C@H](CO)[C@@H](O)[C@H]3O)C(O)[C@H](N)C[C@@H]2N)[C@H](N)[C@@H](O)[C@@H]1O (stereo partly drawn)	1.31% [at 34.7 µM]	
O=C(O)Cc1ccccc1Nc1c(Cl)cccc1Cl	5.52%	
CC(C)CCCCCOC(=O)CCS	6.19%	
COc1cc(/C=C/c2ccccc2)oc(=O)c1	-1.78% [at 95.1 µM]	
CCO[Si](OCC)(OCC)OCC	-3.11% [at 95.1 µM]	
CCCCC(CC)COC(=O)CCCCC(=O)OCc1ccccc1 (stereo not drawn)	-0.222%	
NC(=S)NC(N)=S	2.66%	
CC(=O)c1ccc(C(C)=O)cc1	1.24% [at 95.1 µM]	
Cc1ccc(C(=O)O)cc1	-2.09% [at 95.1 µM]	
CCC(CC)(CC(=O)Nc1cccc(/C=C/c2nc(C3CCC3)cs2)c1)C(=O)O	-2.47%	
CCOC(=O)NNc1ccc(N(CC)CC(C)O)nn1 (stereo not drawn)	-3.22%	
C=CC(=O)Nc1cc2c(Nc3ccc(F)c(Cl)c3)ncnc2cc1OCCCN1CCOCC1		11.9 µM (active)
CCN(CC)c1ccc2c(-c3ccc(S(=O)(=O)O)cc3S(=O)(=O)[O-])c3ccc(=[N+](CC)CC)cc-3oc2c1	-1.62% [at 95.1 µM]	
Cc1cccc2cccnc12	-2.22%	
c1ccsc1	-2.05%	
O=S(=O)(O)c1ccc(Nc2nc(Nc3ccc(/C=C/c4ccc(Nc5nc(Nc6ccc(S(=O)(=O)O)cc6)nc(N(CCO)CCO)n5)cc4S(=O)(=O)O)c(S(=O)(=O)O)c3)nc(N(CCO)CCO)n2)cc1		41.3 µM (active)

SMILES	activation	Potency
CC(C)(C)CC(C)(C)c1ccc(Nc2ccc(C(C)(C)CC(C)(C)C)cc2)cc1	-6.72% [at 8.3 µM]	
CC(C)=CCC1=C(O)c2ccccc2C(=O)C1=O		1.53 µM (active)
ClCCl	-6.02%	
CCCCNS(=O)(=O)c1ccc(C)cc1	4.12%	
CC(CO)Oc1ccccc1 (stereo not drawn)	-2.11% [at 95.1 µM]	
C=C(CC)C(=O)c1ccc(OCC(=O)O)c(Cl)c1Cl		11.9 µM (active) and 9.62 µM (active)
CCC(COC(=O)CCS)(COC(=O)CCS)COC(=O)CCS		68.6 µM (active)
O=C(O)c1cccc(C(F)(F)F)c1	-0.644%	
O=C(O)CCN(C1(C(=O)NO)CCCC1)S(=O)(=O)c1ccc(Oc2ccc(F)cc2)cc1	-2.54%	
Nc1ccc(C(=O)O)c(O)c1	-1.23%	
C[C@H]1NCc2cc(-c3ccc4c(=O)c(C(=O)O)cn(C5CC5)c4c3OC(F)F)ccc21	-2.04%	
O=C(Oc1ccccc1)Oc1ccccc1	0.712%	
O=[N+]([O-])c1ccc(O)cc1C(F)(F)F		27.3 µM (active)
COC(=O)Nc1nc2ccc(C(=O)c3ccccc3)cc2[nH]1		0.16 µM (active)
O=C(O)c1cc(=O)c2ccccc2o1	-2.19%	
CC1=Nc2ccccc2C1(C)C	-5.48%	
CCCCCCCC/C=C\CCCCCCCCN	-2.9%	
CCCCC(CC)CN1CN(CC(CC)CCCC)CC(C)(N)C1 (stereo not drawn)	-1.93% [at 34.7 µM]	

Assay: qHTS assay for small molecules that induce genotoxicity in human embryonic kidney cells expressing luciferase-tagged ATAD5 (AID 651632; active = well fitted activation curve with a large enough effect in the repeat runs)
Settings: HEK293T ATAD5-luciferase induction, 16 h; series mostly up to 83.3 µM; activation: at the top concentration
Outline: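 Increased luciferase signal from ATAD5-tagged reporter cells indicates DNA-damage-driven ATAD5 induction. HEK293T cells are treated for 16 hr at 37C before detection with Amplite.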

SMILES	Potency	activation
Cc1c2ccccc2c(C)c2c1ccc1ccccc12	inactive	
NC[C@H]1O[C@H](O[C@H]2[C@H](O[C@@H]3O[C@H](CO)[C@@H](O)[C@H]3O)C(O)[C@H](N)C[C@@H]2N)[C@H](N)[C@@H](O)[C@@H]1O (stereo partly drawn)		-6.31% [at 39.1 µM]
O=C(O)Cc1ccccc1Nc1c(Cl)cccc1Cl	inactive	
CC(C)CCCCCOC(=O)CCS		-3.42%
CCO[Si](OCC)(OCC)OCC		3.83% [at 95.3 µM]
CCCCC(CC)COC(=O)CCCCC(=O)OCc1ccccc1 (stereo not drawn)		2.1%
CCOC(=O)NNc1ccc(N(CC)CC(C)O)nn1 (stereo not drawn)		2.33%
CCN(CC)c1ccc2c(-c3ccc(S(=O)(=O)O)cc3S(=O)(=O)[O-])c3ccc(=[N+](CC)CC)cc-3oc2c1		-4.49% [at 95.3 µM]
Cc1cccc2cccnc12		-2.07%
c1ccsc1		-2.74%
O=S(=O)(O)c1ccc(Nc2nc(Nc3ccc(/C=C/c4ccc(Nc5nc(Nc6ccc(S(=O)(=O)O)cc6)nc(N(CCO)CCO)n5)cc4S(=O)(=O)O)c(S(=O)(=O)O)c3)nc(N(CCO)CCO)n2)cc1		-1.03%
CC(C)(C)CC(C)(C)c1ccc(Nc2ccc(C(C)(C)CC(C)(C)C)cc2)cc1		2.9% [at 8.08 µM]
CC(C)=CCC1=C(O)c2ccccc2C(=O)C1=O		-6.84%
ClCCl		-0.439%
CCCCNS(=O)(=O)c1ccc(C)cc1		-1.5%
CC(CO)Oc1ccccc1 (stereo not drawn)		7.15% [at 95.3 µM]
C=C(CC)C(=O)c1ccc(OCC(=O)O)c(Cl)c1Cl	inactive	
O=C(O)c1cccc(C(F)(F)F)c1		-1.42%
O=C(O)CCN(C1(C(=O)NO)CCCC1)S(=O)(=O)c1ccc(Oc2ccc(F)cc2)cc1		-1.02%
C[C@H]1NCc2cc(-c3ccc4c(=O)c(C(=O)O)cn(C5CC5)c4c3OC(F)F)ccc21		2.64%
COC(=O)Nc1nc2ccc(C(=O)c3ccccc3)cc2[nH]1	3.2 µM (active)	
CCCCCCCC/C=C\CCCCCCCCN		-1.72%
